Screening results: PubChem BioAssay, several laboratories
NLRP3 yeast inh: NALP3 inflammasome inhibitors in reconstituted yeast, primary screen, luminescence, uHTS; Yeast reconstituted NLRP3/ASC/caspase-1, beta-gal luminescence, 24 h; inhibition, % at 10 µM; 330,000 tested, 0.39% active; AID 2825, 2010;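 active means inhibition of 50% or more; inactive means inhibition below 50%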;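 further: plate controls were induced DMSO wells for no effect and uninduced yeast grown without galactose for full effect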
TIM10 inh: growth inhibitors of isogenic TIM10 control yeast, primary screen, counter-screen for tim10-1 yeast inhibitor project, luminescence, uHTS. 330,000 tested, 1.4% active. inhibition, % at 10 µM. S. cerevisiae TIM10 strain growth, BacTiter-Glo luminescence, 24 h;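 active means inhibition of 40% or more at the single tested concentration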;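 further: wild-type TIM10 isogenic control strain grown at permissive 25 °C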
SKKanGAS inh: S. pyogenes SKKanGAS growth inhibitors in kanamycin, primary screen, streptokinase expression inhibitor project, SKKanGAS strain, BacTiter-Glo luminescence; 6 h; inhibition, % at 7.5 µM; 300,000 tested, 1.3% active;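 active means mean replicate score, as percent of positive control median, at least 50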;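 further: strain carries kanamycin resistance gene driven by streptokinase promoter and grows in 40 µg/ml kanamycin; loss of luminescence reflects streptokinase promoter inhibition or plain growth inhibition; 0% = median of DMSO wells and 100% = positive control at its reference dose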
PfHsp90 set2: growth inhibition of PfHsp90-expressing yeast, primary screen, antimalarial PfHsp90 inhibitor project, S. cerevisiae, BacTiter-Glo luminescence, single point, set 2 | BacTiter-Glo ATP, 48 h; yeast lacking PDR1 and PDR3 efflux regulators | inhibition, % at 9.4 µM | 310,000 tested, 0.32% active;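 active means every replicate shows inhibition above about 80%, whatever the replicate mean, limit read from the data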;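 further: 0% = DMSO neutral controls and 100% = 20 µM radicicol positive controls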
tim10-1 inh: growth inhibitors of tim10-1 mutant yeast, primary screen, luminescence, uHTS. S. cerevisiae tim10-1 ts strain growth, BacTiter-Glo, 24 h. 330,000 tested, 2.2% active. AID 463190, 2010. inhibition, % at 20 µM;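 active means inhibition of at least 40%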;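 further: mutant grown at 25 °C; 0% = DMSO wells with yeast and 100% = wells holding no yeast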
tim23-1 inh: growth inhibitors of tim23-1 mutant yeast, primary screen, luminescence, uHTS; inhibition, % at 20 µM; 330,000 tested, 1.3% active; S. cerevisiae tim23-1 growth, BacTiter-Glo luminescence, 24 h;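 active means growth inhibition of the mutant yeast at or above 50%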;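 further: temperature-sensitive mutant grown at 25 °C; plate controls were DMSO-treated mutant yeast for no effect and medium wells lacking yeast for full effect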
tim10-1 conf: growth inhibitors of tim10-1 mutant yeast, confirmation, single concentration, luminescence, S. cerevisiae | 7,400 tested, 56% active | shares compounds with tim10-1 inh | S. cerevisiae tim10-1 ts strain growth, BacTiter-Glo, 24 h | inhibition, % at 20 µM;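 active means inhibition of yeast growth at or above a set limit in either of two repeat tests at 20 µM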;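 further: tim10-1 mutant grown at permissive 25 °C to find synthetic lethal compounds; 0% = DMSO yeast wells and 100% = medium wells without yeast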
TIM10 conf: growth inhibitors of wild-type TIM10 yeast, confirmation, counter-screen for tim10-1 synthetic lethality project, single concentration, luminescence, S. cerevisiae | 4,600 tested, 63% active | S. cerevisiae tim10 strain growth, BacTiter-Glo luminescence, 24 h | inhibition, % at 10 µM | shares compounds with TIM10 inh;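 active means inhibition of yeast growth at or above a set limit in either of two replicates at 10 µM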;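 further: this counterscreen used the strain with wild-type TIM10; 0% = yeast with DMSO and 100% = medium wells lacking yeast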
* hit, by the source's call. Sampled rows, rich in hits. Any-hit rate of the full collection: about 4.6%.

What do the screens show for `Cc1onc(-c2ccccc2)c1C(=O)N(C)CC(=O)Nc1ccc(F)c(F)c1F`?
NLRP3 yeast inh: -2.6; TIM10 inh: 17.6; tim10-1 inh: 18.2; tim23-1 inh: 18.2

How did Cc1onc(-c2ccccc2)c1C(=O)NC(=S)Nc1sc2c(c1C#N)CCCC2 do in these assays?
NLRP3 yeast inh: 35.8; TIM10 inh: 54.1*; SKKanGAS inh: 21.1; PfHsp90 set2: -6.4; tim10-1 inh: 41.8*; tim23-1 inh: 40.1; tim10-1 conf: 27.5; TIM10 conf: 33.0*

Results for O=c1cc(-c2ccccc2)n(S(=O)(=O)c2ccc3ccccc3c2)o1 ?
NLRP3 yeast inh: -4.0; TIM10 inh: 63.7*; SKKanGAS inh: -4.6; PfHsp90 set2: 24.2; tim10-1 inh: 42.3*; tim23-1 inh: 21.0; tim10-1 conf: 36.9*; TIM10 conf: 44.4*

Results for CCOC(=O)c1c(-c2ccc(C)o2)csc1NC(=O)CN1CCOCC1 ?
NLRP3 yeast inh: 17.6; TIM10 inh: 18.5; SKKanGAS inh: -6.4; PfHsp90 set2: -16.6; tim10-1 inh: 17.2; tim23-1 inh: 0.5

How did CCOC(=O)c1c(CSc2ccc(CC)cc2)oc2ccc(O)c(CN(C)C)c12 do in these assays?
NLRP3 yeast inh: 26.7; TIM10 inh: 55.1*; SKKanGAS inh: 0.9; PfHsp90 set2: 14.7; tim10-1 inh: 49.2*; tim23-1 inh: 24.2; tim10-1 conf: 57.6*; TIM10 conf: 64.8*

Results for N/C(=N\OC(=O)c1ccc(Br)cc1)c1ccccc1 ?
NLRP3 yeast inh: 14.5; TIM10 inh: 50.2*; SKKanGAS inh: 5.7; tim10-1 inh: 55.1*; tim23-1 inh: 40.2; tim10-1 conf: 52.0*; TIM10 conf: 67.3*

What do the screens show for `O=C(COC(=O)c1nc(Cl)ccc1Cl)NC1CCCCCC1`?
NLRP3 yeast inh: 29.2; TIM10 inh: 5.7; SKKanGAS inh: 10.5; PfHsp90 set2: -68.6; tim10-1 inh: 27.7; tim23-1 inh: 23.7

Results for O=C(NCCc1c[nH]c2ccccc12)OCCCCOC(=O)NCCc1c[nH]c2ccccc12 ?
NLRP3 yeast inh: 15.0; TIM10 inh: 1.7; SKKanGAS inh: 9.8; PfHsp90 set2: 2.8; tim10-1 inh: -13.1; tim23-1 inh: -3.3

Results for CC(C)(C)OC(=O)NCCc1nnc(SCC(=O)Nc2cccc(Cl)c2)o1 ?
NLRP3 yeast inh: 5.8; TIM10 inh: -1.7; SKKanGAS inh: 5.9; PfHsp90 set2: 3.5; tim10-1 inh: 8.8; tim23-1 inh: 1.1

Results for COc1ccc(NC(=O)c2cccc(S(=O)(=O)N3CCc4ccccc43)c2)cn1 ?
NLRP3 yeast inh: -11.6; TIM10 inh: 44.9*; SKKanGAS inh: -3.0; tim10-1 inh: 46.1*; tim23-1 inh: 24.0; tim10-1 conf: 41.0*; TIM10 conf: 40.0*

How did Cc1ccc2ccccc2c1COC(=O)c1nonc1N do in these assays?
NLRP3 yeast inh: -9.4; TIM10 inh: 50.5*; SKKanGAS inh: -8.0; PfHsp90 set2: 3.5; tim10-1 inh: 42.9*; tim23-1 inh: 25.9; tim10-1 conf: 43.4*; TIM10 conf: 49.9*

What do the screens show for `O=C(NCc1cnn(-c2ccc(F)cc2)c1)C1CCC(=O)N(C2CC2)C1` (configuration not stated)?
NLRP3 yeast inh: 17.9; TIM10 inh: -0.9; SKKanGAS inh: -4.0; PfHsp90 set2: 12.7; tim10-1 inh: -23.9; tim23-1 inh: -4.8

What do the screens show for `CC(C)COC(=O)c1ccc2c(c1O)C(=O)c1ccccc1C2=O`?
NLRP3 yeast inh: 48.2; TIM10 inh: 46.6*; SKKanGAS inh: 89.6*; PfHsp90 set2: -65.8; tim10-1 inh: 58.2*; tim23-1 inh: 49.3; tim10-1 conf: 42.5*; TIM10 conf: 39.9*
